High-throughput results deposited in PubChem by National Center for Advancing Translational Sciences (NCATS).
In the library only some 19% were active in any assay of this set; here they are far more common.
IL1B secr inh: qHTS for Inhibitors of Inflammasome Signaling: IL-1-beta AlphaLISA Primary Screen; THP-1 LPS/ATP IL-1B secretion, AlphaLISA, 16 h; hits give low values; activity change, % at 57.5 µM; 360,000 compounds, 4.7% hits; in the data active = activity change below about -50%; inconclusive = mostly about -30% to -49%
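THP-1 cells pretreated 1 hr with compounds (up to 57.5 uM final), then stimulated with LPS (250 ng/mL final) plus ATP (1.25 mM final); secreted IL-1B measured by AlphaLISA after 16 hr, decreased signal indicating inhibition.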
ELG1 DNA repair: qHTS screen for small molecules that inhibit ELG1-dependent DNA repair in human embryonic kidney (HEK293T) cells expressing luciferase-tagged ELG1 | HEK293T ELG1-luciferase reporter, luminescence, 16 h; DNA damage induced by 5-fluorouridine | Potency, µM (titrated, usually from 46.1 µM), for the others: at the highest dose activity change, negative = inhibition, actives largely listed as inhibitors | 330,000 compounds, 2.3% hits; note: potency is the fitted concentration of half-maximal effect; nearly all actives have a fitted effect of over 55% in size
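Step one: seed 2,000 cells per well. Step two: pin-transfer compound or DMSO alongside 5-fluorouridine. Step three: incubate 16 hr, 37 °C, 5% CO2. Step four: add ONE-Glo, wait 30 min, read luminescence.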
HT1080NT lethal: qHTS for induction of synthetic lethality in tumor cells producing 2HG: qHTS for the HT-1080-NT fibrosarcoma cell line; HT-1080-NT fibrosarcoma viability, CellTiter-Glo ATP luminescence, 48 h; Potency, µM (titrated, usually from 46.1 µM), for inactives: at the top dose activity, negative = less viability, usual class: cytotoxic; 360,000 compounds, 1.6% hits;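 note: NT is the 2HG producing partner of a matched IDH1 knockdown line; potency is the fitted concentration of half-maximal effect; 0% = DMSO-treated cells and -100% = media-only wells without cells; nearly all actives have a fitted effect of over 55% in size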
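HT-1080-NT fibrosarcoma cells (2HG-overproducing), 750 cells/well in RPMI with 5% FBS, dosed after 2 h and incubated 48 h at 37C. CellTiter-Glo luminescence normalized to DMSO and no-cell wells; concentration-response curves fitted and classed.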
HT1080 IDH1KD tx: qHTS for induction of synthetic lethality in tumor cells producing 2HG: qHTS for the HT-1080-IDH1KD cell line; HT-1080 IDH1 knockdown viability, ATP luminescence, 48 h; Potency, µM (doses to about 46.1 µM), for the others: at the highest dose activity, negative = toxicity, usual class: cytotoxic; 360,000 compounds, 2% hits;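 note: potency is the fitted concentration of half-maximal effect; 0% = DMSO wells and -100% = cell-free medium wells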
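IDH1KD HT-1080 cells, 750/well, RPMI + 5% FBS; compound pinned after 2 h settling; 48 h, 37 °C; CellTiter-Glo luminescence; % activity normalised to DMSO and no-cell wells; curves fitted, classed by r2 and efficacy.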
DT40 TDP1 no CPT: qHTS for Inhibitors of human tyrosyl-DNA phosphodiesterase 1 (TDP1): qHTS in cells in absence of CPT; DT40 Tdp1-/- hTDP1 cells, no CPT, ATP luminescence, 48 h; Potency, µM (titrated, usually from 46.2 µM), for inactives: at the top dose activity change, negative = growth inhibition, usual class: inhibitors; 420,000 compounds, 15% hits; AID 686978, 2013; note: potency is the fitted concentration of half-maximal effect; nearly all actives have a fitted effect of over 55% in size
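Cells were dispensed at 400 per well, compounds added by pin tool, plates incubated ≥48 hr at 37 °C, then CellTiter-Glo added for 30 min at room temperature before luminescence reading. Line: DT40 Tdp1-/- complemented with hTDP1; camptothecin omitted.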
DT40 TDP1 CPT: qHTS for Inhibitors of human tyrosyl-DNA phosphodiesterase 1 (TDP1): qHTS in cells in presence of CPT; AID 686979, 2013; chicken DT40 Tdp1-/-;hTDP1 cells + 20 nM CPT, ATP luminescence, 48 h; Potency, µM (series often up to 46.2 µM), for inactives: top-dose activity change, negative = growth inhibition, most hits filed as inhibitors; 420,000 compounds, 12% hits; note: potency is the fitted concentration of half-maximal effect; nearly all actives have a fitted effect of over 55% in size
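Cell growth measured by CellTiter-Glo luminescence after a minimum 48 h, 37 C compound exposure with 20 nM CPT in Tdp1-knockout DT40 cells stably expressing hTDP1, seeded 400/well; qHTS titration format.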
An asterisk follows results filed as active. Unless noted, calls come from the whole dose curve; as a rule, active = well fitted curve in the direction sought with a large enough effect; inconclusive = small, poorly fitted or top-dose-only effect, or another doubt; inactive = no such curve, though single readings can be large; an effect the other way counts as inactive or inconclusive. Unless noted, % is set by controls: 0 for no effect and ±100 for the full control effect.

For O=C(Nc1ccc(S(=O)(=O)Nc2ncccn2)cc1)c1cccc([N+](=O)[O-])c1 the results were IL1B secr inh 0, HT1080NT lethal 8%, HT1080 IDH1KD tx 8%, DT40 TDP1 no CPT 1% and DT40 TDP1 CPT -27%.
Screening CCc1noc(C)c1C(=O)N(C)CC(=O)Nc1ccc(F)c(F)c1F returned IL1B secr inh 15, ELG1 DNA repair inconclusive, HT1080NT lethal 17%, HT1080 IDH1KD tx 16%, DT40 TDP1 no CPT -8% and DT40 TDP1 CPT -3%.
Screening c1ccc2c(c1)oc1c(Nc3ccc4c(c3)OCO4)ncnc12 returned IL1B secr inh -10, ELG1 DNA repair inconclusive, HT1080NT lethal inconclusive, HT1080 IDH1KD tx inconclusive, DT40 TDP1 no CPT -21% and DT40 TDP1 CPT -22%.
`C=CCn1c(SCC(=O)N2CCOCC2)nc2c([nH]c3ccccc32)c1=O` gave IL1B secr inh 7, ELG1 DNA repair -29%, HT1080NT lethal -12%, HT1080 IDH1KD tx -11%, DT40 TDP1 no CPT inconclusive and DT40 TDP1 CPT inconclusive.
Cc1cc(C)cc(Oc2c(C(F)(F)F)oc3cc(OCC(=O)NC4CCCCC4)ccc3c2=O)c1 was read as DT40 TDP1 no CPT inconclusive and DT40 TDP1 CPT -8%.
`O=C(Nc1ccncc1)c1cnn2c1NC(=C1CC1)C=C2C(F)F` gave DT40 TDP1 no CPT 11µM* and DT40 TDP1 CPT 10µM*.
For c1ccc(Nc2c(-c3ccco3)nc3ccccn23)cc1 the results were IL1B secr inh inconclusive, ELG1 DNA repair inconclusive, HT1080NT lethal 7%, HT1080 IDH1KD tx 3%, DT40 TDP1 no CPT 23µM* and DT40 TDP1 CPT inconclusive.
COc1ccc(-n2ncc3c2CC(C)(C)CC3NC(=O)c2ccnn2C)cc1 (stereo not given) was read as IL1B secr inh 32, ELG1 DNA repair 3%, HT1080NT lethal 0%, HT1080 IDH1KD tx -4%, DT40 TDP1 no CPT -23% and DT40 TDP1 CPT inconclusive.
`C=C(C)Cn1c(=O)c2c(nc3n2CCCN3CCc2ccccc2)n(C)c1=O` gave IL1B secr inh 6, ELG1 DNA repair 16µM*, HT1080NT lethal -4%, HT1080 IDH1KD tx -3%, DT40 TDP1 no CPT 13µM* and DT40 TDP1 CPT inconclusive.
`CC1=NN2C(=N)/C(=C\c3cc(C)n(-c4ccccc4)c3C)C(=O)N=C2S1` gave IL1B secr inh 26, ELG1 DNA repair 5%, HT1080NT lethal 6%, HT1080 IDH1KD tx 6%, DT40 TDP1 no CPT -7% and DT40 TDP1 CPT -12%.
For COc1ccc(N2CCN(Cc3nc4c(c(=O)[nH]c(=O)n4C)n3Cc3ccccc3)CC2)cc1 the results were DT40 TDP1 no CPT -9% and DT40 TDP1 CPT 1%.
COC(=O)c1ccc2nc(-c3ccc(Cl)cc3)c(Cc3ccsc3)n2c1 was read as IL1B secr inh 33, HT1080NT lethal 13%, HT1080 IDH1KD tx 17%, DT40 TDP1 no CPT 12µM* and DT40 TDP1 CPT inconclusive.
`COc1cc(CC(=O)Nc2nc(C)cs2)cc(OC)c1OC` gave IL1B secr inh -4, ELG1 DNA repair 15µM*, HT1080NT lethal 2%, HT1080 IDH1KD tx -1%, DT40 TDP1 no CPT 21µM* and DT40 TDP1 CPT 12µM*.
Screening CCCCNC(=O)c1ccccc1Cl returned IL1B secr inh -12, ELG1 DNA repair inconclusive, HT1080NT lethal 5%, HT1080 IDH1KD tx -1%, DT40 TDP1 no CPT -19% and DT40 TDP1 CPT -10%.
`O=C(O)C1C2CCC1C(O)C2` (stereo not given) gave IL1B secr inh -4, HT1080NT lethal 14%, HT1080 IDH1KD tx -4%, DT40 TDP1 no CPT 4% and DT40 TDP1 CPT 2%.
For OCCNc1nc(-c2cccs2)nc2ccccc12 the results were HT1080NT lethal -5%, HT1080 IDH1KD tx -5%, DT40 TDP1 no CPT -16% and DT40 TDP1 CPT 11%.
For COC(=O)c1ccc2nc(-c3ccco3)c(Cc3ccccc3)n2c1 the results were IL1B secr inh 7, HT1080NT lethal inconclusive, HT1080 IDH1KD tx inconclusive, DT40 TDP1 no CPT 21µM* and DT40 TDP1 CPT 26µM*.
O=[N+]([O-])c1ccc(-[n+]2ccc3ccccc3c2)c([N+](=O)[O-])c1 was read as IL1B secr inh -105*, ELG1 DNA repair inconclusive, HT1080NT lethal inconclusive, HT1080 IDH1KD tx inconclusive, DT40 TDP1 no CPT 1.3µM* and DT40 TDP1 CPT 1µM*.
COc1cc(C(=O)NC2CCN(CC(=O)Nc3cccc(C)c3C)CC2)cc(OC)c1OC was read as IL1B secr inh -4, ELG1 DNA repair -26%, HT1080NT lethal -13%, HT1080 IDH1KD tx 2%, DT40 TDP1 no CPT inconclusive and DT40 TDP1 CPT 18µM*.
For CC(=O)N1CCC2(CC1)C/C(=N\NC(=S)Nc1ccccc1F)c1cc(O)ccc1O2 the results were IL1B secr inh -76*, ELG1 DNA repair -10%, HT1080NT lethal inconclusive, HT1080 IDH1KD tx inconclusive, DT40 TDP1 no CPT -14% and DT40 TDP1 CPT -18%.
`COc1ccc(S(=O)(=O)N2CCOCC2)cc1NC(=O)COc1ccc(C)cc1` gave IL1B secr inh -51*, ELG1 DNA repair inconclusive, HT1080NT lethal 0%, HT1080 IDH1KD tx -3%, DT40 TDP1 no CPT inconclusive and DT40 TDP1 CPT inconclusive.
Screening Cc1cc(-c2ccccc2)nc(N/N=C/c2ccco2)n1 returned IL1B secr inh -11, ELG1 DNA repair 1%, HT1080NT lethal inconclusive, HT1080 IDH1KD tx inconclusive, DT40 TDP1 no CPT inconclusive and DT40 TDP1 CPT 29µM*.
For COc1ccc(C(c2c(O)cc(C)n(Cc3ccco3)c2=O)N2CCN(c3ccccc3)CC2)cc1 (stereo not given) the results were DT40 TDP1 no CPT -19% and DT40 TDP1 CPT -23%.
